# Compounds without any hit were thinned out: in the full panel of roughly 79,000, 15% have a hit. A number with no mark means an inactive call. Activity calls are given as the source filed them. Rule as the data show it: active = growth inhibition above about 70%; inactive = the rest.
# Assays:
# [1] = NCI Yeast Anticancer Drug Screen. Data for the rad52 strain (AID 147);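 also: 0% = growth of vehicle-treated control cultures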; conditions: S. cerevisiae rad52 mutant growth inhibition, active compounds read high
# Method in brief: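 Vehicle-treated cultures served as the reference for growth inhibition of compound-exposed yeast bearing a DNA repair mutation.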
# [2] = NCI Yeast Anticancer Drug Screen. Data for the wt1 strain (AID 149);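 also: 0% = growth of vehicle-treated wt1 cultures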; conditions: S. cerevisiae wt1 strain (SPY 50644) growth inhibition, active compounds read high
# Method in brief: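 The wt1 strain was treated with compounds, and growth was compared with vehicle-treated cultures to give inhibition.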
# [3] = NCI Yeast Anticancer Drug Screen. Data for the rad50EPP+ strain (AID 151);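 also: 0% = growth of vehicle-treated control cultures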; conditions: S. cerevisiae rad50 mutant strain, active compounds read high
# Method in brief: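 In this screen, rad50EPP+ yeast were exposed to compounds. Growth inhibition was scored against vehicle-treated controls.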
# [4] = NCI Yeast Anticancer Drug Screen. Data for the mgt1 strain (AID 153); conditions: S. cerevisiae mgt1 mutant growth inhibition, active compounds read high
# Method in brief: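 mgt1 strain exposed; growth vs vehicle control recorded as inhibition.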
# [5] = NCI Yeast Anticancer Drug Screen. Data for the rad50 strain (AID 155);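 also: 0% = growth of vehicle-only cultures of the same strain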; conditions: S. cerevisiae rad50 strain growth inhibition, active compounds read high
# Method in brief: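 Cells are treated with compound, grown, and their growth is then scored against vehicle-only cultures of the same repair-deficient yeast strain.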
# [6] = NCI Yeast Anticancer Drug Screen. Data for the mec2-1 strain (AID 157); conditions: S. cerevisiae mec2-1 strain, active compounds read high
# Method in brief: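 Vehicle-treated cultures served as reference for growth inhibition of compound-exposed mec2-1 yeast.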
# [7] = NCI Yeast Anticancer Drug Screen. Data for the rad14 strain (AID 159);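 also: 0% = growth of vehicle-treated control cultures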; conditions: S. cerevisiae rad14 strain growth inhibition, active compounds read high
# Method in brief: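 Readout: yeast growth inhibition, referenced to vehicle-only cultures. Strain bears a defined alteration in DNA damage repair.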
# [8] = NCI Yeast Anticancer Drug Screen. Data for the sgs1 mgt1 strain (AID 161);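 also: 0% = growth of cultures given vehicle only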; conditions: S. cerevisiae sgs1 mgt1 strain, active compounds read high
# Method in brief: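 Read-out: growth inhibition vs vehicle controls. Cells: mutant yeast strain deficient in DNA damage repair.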
# [9] = NCI Yeast Anticancer Drug Screen. Data for the CLN2oe strain (AID 163);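 also: 0% = growth of vehicle-only control cultures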; conditions: S. cerevisiae CLN2oe strain, active compounds read high
# Method in brief: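 Inhibition relative to vehicle-treated yeast is reported. Cells: strain with genetic alteration in cell-cycle control, grown with compound.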
# [10] = NCI Yeast Anticancer Drug Screen. Data for the cln2 rad14 strain (AID 165);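 also: 0% = growth equal to vehicle treated cultures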; conditions: S. cerevisiae cln2 rad14 strain, active compounds read high
# Method in brief: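 Each compound was tested on cln2 rad14 yeast. Inhibition of growth was calculated against vehicle-exposed controls.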
# [11] = NCI Yeast Anticancer Drug Screen. Data for the bub3 strain (AID 167); conditions: S. cerevisiae bub3 mutant strain, active compounds read high
# Method in brief: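 Part of a panel of yeast mutants defective in DNA damage repair or cell cycle regulation. Each strain is grown with compound, and inhibition is calculated relative to solvent-treated cultures.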
# [12] = NCI Yeast Anticancer Drug Screen. Data for the wt2 strain (AID 169);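 also: 0% = growth of vehicle-treated yeast cultures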; conditions: S. cerevisiae wt2 strain growth inhibition, active compounds read high
# Method in brief: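 Inhibition of yeast growth was determined after compound treatment, normalised to controls receiving only vehicle.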
# [13] = NCI Yeast Anticancer Drug Screen. Data for the sgs1 strain (AID 173);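 also: 0% = growth of vehicle-only control cultures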; conditions: S. cerevisiae sgs1 mutant, active compounds read high
# Method in brief: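 Screen format: yeast with repair or checkpoint alterations, compound exposure, growth read relative to vehicle.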
# [14] = NCI Yeast Anticancer Drug Screen. Data for the mlh1 rad18 strain (AID 175); conditions: S. cerevisiae mlh1 rad18 strain growth inhibition, active compounds read high
# Method in brief: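 Vehicle-treated cultures served as the reference for growth inhibition in a yeast strain carrying DNA damage repair alterations exposed to each compound.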
# [15] = NCI Yeast Anticancer Drug Screen. Data for the rad18 strain (AID 177); conditions: S. cerevisiae rad18 mutant growth inhibition, active compounds read high
# Method in brief: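 Test articles were incubated with altered yeast defective in DNA damage repair. Results are given as inhibition of growth versus vehicle.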
# [16] = NCI Yeast Anticancer Drug Screen. Data for the mlh1 strain (AID 171);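 also: 0% = growth of vehicle-treated control cultures of the same strain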; conditions: S. cerevisiae mlh1 strain growth inhibition, active compounds read high
# Method in brief: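 Vehicle-normalised growth inhibition of a repair- or checkpoint-altered yeast strain following compound treatment.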
# [17] = at 5.0 µM (retest, dose inferred, filed as 0.5)
# [18] = at 50.0 µM (retest, dose inferred, filed as 5.0)
compound,measurement,setting,value
Cc1nc2ccc(N=NN(C)C)cc2[nH]1,growth inhibition,[1]; at 1.2 µM,11%
same,growth inhibition,[1]; at 3.7 µM,8%
same,growth inhibition,[1]; at 11.0 µM,3%
same,growth inhibition,[1]; at 33.0 µM,72% (active)
same,growth inhibition,[1]; at 100.0 µM,97% (active)
same,growth inhibition,[2]; at 1.2 µM,13%
same,growth inhibition,[2]; at 3.7 µM,6%
same,growth inhibition,[2]; at 11.0 µM,7%
same,growth inhibition,[2]; at 33.0 µM,25%
same,growth inhibition,[2]; at 100.0 µM,98% (active)
same,growth inhibition,[3]; at 1.2 µM,13%
same,growth inhibition,[3]; at 3.7 µM,14%
same,growth inhibition,[3]; at 11.0 µM,8%
same,growth inhibition,[3]; at 33.0 µM,51%
same,growth inhibition,[3]; at 100.0 µM,98% (active)
same,growth inhibition,[4]; at 1.2 µM,2%
same,growth inhibition,[4]; at 3.7 µM,3%
same,growth inhibition,[4]; at 11.0 µM,15%
same,growth inhibition,[4]; at 33.0 µM,99% (active)
same,growth inhibition,[4]; at 100.0 µM,99% (active)
same,growth inhibition,[5]; at 1.2 µM,22%
same,growth inhibition,[5]; at 3.7 µM,16%
same,growth inhibition,[5]; [17],-3%
same,growth inhibition,[5]; at 11.0 µM,15%
same,growth inhibition,[5]; at 33.0 µM,83% (active)
same,growth inhibition,[5]; [18],97% (active)
same,growth inhibition,[5]; at 50.0 µM,84% (active)
same,growth inhibition,[5]; at 100.0 µM,98% (active)
same,growth inhibition,[6]; at 1.2 µM,15%
same,growth inhibition,[6]; at 3.7 µM,21%
same,growth inhibition,[6]; [17],-9%
same,growth inhibition,[6]; at 11.0 µM,20%
same,growth inhibition,[6]; at 33.0 µM,98% (active)
same,growth inhibition,[6]; [18],98% (active)
same,growth inhibition,[6]; at 50.0 µM,91.3% (active)
same,growth inhibition,[6]; at 100.0 µM,98% (active)
same,growth inhibition,[7]; at 1.2 µM,4%
same,growth inhibition,[7]; at 3.7 µM,4%
same,growth inhibition,[7]; at 11.0 µM,12%
same,growth inhibition,[7]; at 33.0 µM,15%
same,growth inhibition,[7]; at 100.0 µM,97% (active)
same,growth inhibition,[8]; [17],-6%
same,growth inhibition,[8]; [18],7%
same,growth inhibition,[8]; at 50.0 µM,88.8% (active)
same,growth inhibition,[9]; at 1.2 µM,8%
same,growth inhibition,[9]; at 3.7 µM,1%
same,growth inhibition,[9]; at 11.0 µM,30%
same,growth inhibition,[9]; at 33.0 µM,96% (active)
same,growth inhibition,[9]; at 100.0 µM,96% (active)
same,growth inhibition,[10]; [17],8%
same,growth inhibition,[10]; [18],35%
same,growth inhibition,[10]; at 50.0 µM,87.5% (active)
same,growth inhibition,[11]; at 1.2 µM,-6%
same,growth inhibition,[11]; at 3.7 µM,-5%
same,growth inhibition,[11]; [17],-19%
same,growth inhibition,[11]; at 11.0 µM,-2%
same,growth inhibition,[11]; at 33.0 µM,97% (active)
same,growth inhibition,[11]; [18],98% (active)
same,growth inhibition,[11]; at 50.0 µM,87.8% (active)
same,growth inhibition,[11]; at 100.0 µM,98% (active)
same,growth inhibition,[12]; at 1.2 µM,-15%
same,growth inhibition,[12]; at 3.7 µM,4%
same,growth inhibition,[12]; at 11.0 µM,6%
same,growth inhibition,[12]; at 33.0 µM,98% (active)
same,growth inhibition,[12]; at 100.0 µM,98% (active)
same,growth inhibition,[13]; at 1.2 µM,27%
same,growth inhibition,[13]; at 3.7 µM,39%
same,growth inhibition,[13]; at 11.0 µM,40%
same,growth inhibition,[13]; at 33.0 µM,49%
same,growth inhibition,[13]; at 100.0 µM,99% (active)
same,growth inhibition,[14]; [17],-7%
same,growth inhibition,[14]; [18],98% (active)
same,growth inhibition,[14]; at 50.0 µM,89% (active)
same,growth inhibition,[15]; at 1.2 µM,18%
same,growth inhibition,[15]; at 3.7 µM,23%
same,growth inhibition,[15]; at 11.0 µM,26%
same,growth inhibition,[15]; at 33.0 µM,77% (active)
same,growth inhibition,[15]; at 100.0 µM,98% (active)
CC(NCCN(C)C)C1CCC2C3CCc4cc(O)ccc4C3CCC12C (stereo not drawn),growth inhibition,[1]; at 1.2 µM,6%
same,growth inhibition,[1]; at 3.7 µM,16%
same,growth inhibition,[1]; at 11.0 µM,57%
same,growth inhibition,[1]; at 33.0 µM,93% (active)
same,growth inhibition,[1]; at 100.0 µM,95% (active)
same,growth inhibition,[2]; at 1.2 µM,-4%
same,growth inhibition,[2]; at 3.7 µM,-1%
same,growth inhibition,[2]; at 11.0 µM,7%
same,growth inhibition,[2]; at 33.0 µM,43%
same,growth inhibition,[2]; at 100.0 µM,97% (active)
same,growth inhibition,[3]; at 1.2 µM,26%
same,growth inhibition,[3]; at 3.7 µM,41%
same,growth inhibition,[3]; at 11.0 µM,66%
same,growth inhibition,[3]; at 33.0 µM,90% (active)
same,growth inhibition,[3]; at 100.0 µM,96% (active)
same,growth inhibition,[4]; at 1.2 µM,0%
same,growth inhibition,[4]; at 3.7 µM,1%
same,growth inhibition,[4]; at 11.0 µM,13%
same,growth inhibition,[4]; at 33.0 µM,75% (active)
same,growth inhibition,[4]; at 100.0 µM,97% (active)
same,growth inhibition,[5]; at 1.2 µM,14%
same,growth inhibition,[5]; at 3.7 µM,19%
same,growth inhibition,[5]; [17],-10%
same,growth inhibition,[5]; at 11.0 µM,57%
same,growth inhibition,[5]; at 33.0 µM,92% (active)
same,growth inhibition,[5]; [18],55%
same,growth inhibition,[5]; at 50.0 µM,81% (active)
same,growth inhibition,[5]; at 100.0 µM,93% (active)
same,growth inhibition,[6]; at 1.2 µM,2%
same,growth inhibition,[6]; at 3.7 µM,5%
same,growth inhibition,[6]; [17],2%
same,growth inhibition,[6]; at 11.0 µM,14%
same,growth inhibition,[6]; at 33.0 µM,68%
same,growth inhibition,[6]; [18],49%
same,growth inhibition,[6]; at 50.0 µM,61.2%
same,growth inhibition,[6]; at 100.0 µM,97% (active)
same,growth inhibition,[7]; at 1.2 µM,3%
same,growth inhibition,[7]; at 3.7 µM,4%
same,growth inhibition,[7]; at 11.0 µM,13%
same,growth inhibition,[7]; at 33.0 µM,65%
same,growth inhibition,[7]; at 100.0 µM,98% (active)
same,growth inhibition,[8]; [17],7%
same,growth inhibition,[8]; [18],47%
same,growth inhibition,[8]; at 50.0 µM,91.2% (active)
same,growth inhibition,[9]; at 1.2 µM,1%
same,growth inhibition,[9]; at 3.7 µM,1%
same,growth inhibition,[9]; at 11.0 µM,11%
same,growth inhibition,[9]; at 33.0 µM,61%
same,growth inhibition,[9]; at 100.0 µM,95% (active)
same,growth inhibition,[10]; [17],35%
same,growth inhibition,[10]; [18],29%
same,growth inhibition,[10]; at 50.0 µM,41.7%
same,growth inhibition,[11]; at 1.2 µM,6%
same,growth inhibition,[11]; at 3.7 µM,11%
same,growth inhibition,[11]; [17],-4%
same,growth inhibition,[11]; at 11.0 µM,33%
same,growth inhibition,[11]; at 33.0 µM,76% (active)
same,growth inhibition,[11]; [18],44%
same,growth inhibition,[11]; at 50.0 µM,63.1%
same,growth inhibition,[11]; at 100.0 µM,94% (active)
same,growth inhibition,[12]; at 1.2 µM,-1%
same,growth inhibition,[12]; at 3.7 µM,0%
same,growth inhibition,[12]; at 11.0 µM,15%
same,growth inhibition,[12]; at 33.0 µM,84% (active)
same,growth inhibition,[12]; at 100.0 µM,97% (active)
same,growth inhibition,[16]; at 1.2 µM,4%
same,growth inhibition,[16]; at 3.7 µM,4%
same,growth inhibition,[16]; at 11.0 µM,26%
same,growth inhibition,[16]; at 33.0 µM,78% (active)
same,growth inhibition,[16]; at 100.0 µM,97% (active)
same,growth inhibition,[15]; at 1.2 µM,22%
same,growth inhibition,[15]; at 3.7 µM,20%
same,growth inhibition,[15]; at 11.0 µM,52%
same,growth inhibition,[15]; at 33.0 µM,91% (active)
same,growth inhibition,[15]; at 100.0 µM,95% (active)

# — PubChem BioAssay (NCI)
